The record followed here is PubChem BioAssay (Tox21).

SMILES strings stand for the structures. Inconclusive results are not listed. Activity calls are given as the source filed them. Unless noted, calls follow the shape of the dose curve; as a rule, active = well fitted curve in the direction sought with a large enough effect in the repeat runs; inconclusive = weak or mixed curves; inactive = no such curve, though single readings can be large; an effect the other way counts as inactive or inconclusive.

Experiment [1] can be described thus: A CellTox Green Cytotoxicity Assay to monitor cytotoxicity in HepG2 cells - 0 hour (AID 1224882). Also: nearly all actives have a fitted effect of over 35% in size. In short, it runs like this: (§1)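 HepG2 cells were seeded together with the CellTox Green dye at 600 cells/well, left 5 h at 37 C/5% CO2, then given compounds in DMSO. Fluorescence from dye bound to dead-cell DNA was read repeatedly over 40 h of treatment at 37 C.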

Experiment [2] in a line: A CellTox Green Cytotoxicity Assay to monitor cytotoxicity in HepG2 cells - 32 hour (AID 1224883). Also: nearly all actives have a fitted effect of over 50% in size. In short, it runs like this: as §1
Experiment [3] can be described thus: A CellTox Green Cytotoxicity Assay to monitor cytotoxicity in HEK293 cells - 8 hour (AID 1224884). Also: nearly all actives have a fitted effect of over 35% in size. The essentials:
(§2)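 HEK293 cells premixed with CellTox Green dye were seeded at 600 cells/well and left 5 h at 37 C/5% CO2 before pin transfer of 23 nL compound in DMSO. Fluorescence from dye bound to dead-cell DNA was read during 40 h treatment.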

A short description of experiment [4]: qHTS RealTime-Glo MT Cell Viability Assay in HepG2 cells - 16 hour (AID 1224885). Also: nearly all actives have a fitted effect of over 50% in size. The essentials: (§3)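 Cell number in HepG2 cultures estimated from NanoLuc luminescence generated by metabolic reduction of a prosubstrate by living cells. The homogeneous, nonlytic format allowed repeated reads at 0, 8, 16, 24, 32 and 40 h of compound exposure.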
Experiment [5] can be described thus: qHTS RealTime-Glo MT Cell Viability Assay in HEK293 cells - 8 hour (AID 1224887). Also: top concentration of the series differs between compounds; nearly all actives have a fitted effect of over 50% in size. The essentials: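 HEK293 cells mixed with RealTime-Glo reagents (NanoLuc plus cell-permeant prosubstrate) at 600 cells/well, preincubated 5 h at 37 C/5% CO2, then given 23 nL compound in DMSO. Nonlytic luminescence from viable cells was read at 0, 8, 16, 24, 32 and 40 h.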
Experiment [6] in a line: A CellTox Green Cytotoxicity Assay to monitor cytotoxicity in HEK293 cells - 16 hour (AID 1224888). Also: nearly all actives have a fitted effect of over 35% in size. In short, it runs like this: as §2
Experiment [7] is described as follows: qHTS RealTime-Glo MT Cell Viability Assay in HepG2 cells - 0 hour (AID 1224889). Also: nearly all actives have a fitted effect of over 50% in size. In short, it runs like this:
as §3

A short description of experiment [8]: A CellTox Green Cytotoxicity Assay to monitor cytotoxicity in HepG2 cells - 8 hour (AID 1224890). Also: nearly all actives have a fitted effect of over 45% in size. The essentials: as §1
Experiment [9] is described as follows: qHTS assay to identify small molecule antagonists of the androgen receptor (AR) signaling pathway using the MDA cell line in the presence of 0.5 nM R1881 - cell viability counter screen (AID 1259242). Also: nearly all actives have a fitted effect of over 45% in size. Also: potency is read from the fitted curve at half-maximal effect. The essentials: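 MDA-kb2 cells (human breast carcinoma, stably carrying MMTV-luciferase reporter) were exposed to compounds with 0.5 nM R1881 (final) for 16 hr at 37C, 0% CO2; viability then read as live-cell protease fluorescence (CellTiter-Fluor, 30 min) in the same wells.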

Experiment [10] concerns the target Androgen receptor (Homo sapiens) (UniProt P10275). The experiment in a line: qHTS assay to identify small molecule antagonists of the androgen receptor (AR) signaling pathway using the MDA cell line in the presence of 0.5 nM R1881 (AID 1259243). Also: nearly all actives have a fitted effect of over 50% in size. The essentials:
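MDA-kb2 human breast carcinoma cells carrying an MMTV-luciferase reporter (AR- and GR-responsive) were plated, rested 5 hr at 37C, dosed with compounds, then stimulated with 0.5 nM R1881 (final) for 16 hr; luminescence was read after ONE-Glo.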

Experiment [11] can be described thus: qHTS assay to identify small molecule HDAC inhibitors (AID 1259364). Also: top concentration of the series differs between compounds; nearly all actives have a fitted effect of over 45% in size. The essentials:
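Wild-type HCT-116 cells were plated overnight, exposed to compounds for 2 h at 37 °C, then given HDAC-Glo class I/II luminogenic reagent for 30 min at room temperature before luminescence was read.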

Experiment [12] is described as follows: qHTS assay to identify small molecule HDAC inhibitors - cell viability counter screen (AID 1259365). The essentials:
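Wild-type HCT-116 cells, 1,500/well, cultured overnight, then compound-treated 2 h at 37 C. Viability measured as ATP luminescence with CellTiter-Glo after 30 min at room temperature.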

Experiment [13] is described as follows: qHTS assay to identify small molecule agonists of the sonic hedgehog signaling (Shh) pathway - cell viability counter screen (AID 1259366). Also: nearly all actives have a fitted effect of over 50% in size. Also: potency is read from the fitted curve at half-maximal effect. In short, it runs like this:
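NIH/3T3-derived Gli1-Luc reporter cells, 2,000 per well, received compound after 4 h and were treated about 23 h at 37C. Viability measured in the same wells by CellTiter-Fluor fluorescence after 1 h.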

A short description of experiment [14]: qHTS assay to identify small molecule antagonists of the sonic hedgehog signaling (Shh) pathway - cell viability counter screen (AID 1259367). Also: nearly all actives have a fitted effect of over 55% in size. Also: potency is read from the fitted curve at half-maximal effect. The essentials: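 Using CellTiter-Fluor, viability of Gli1-Luc reporter 3T3 cells is read by fluorescence in the wells used for the Shh luciferase assay. Treatment lasts 23 hr with conditioned medium, then reagent 1 hr at 37C.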

Experiment [15] in a line: qHTS assay to identify small molecule agonists of the sonic hedgehog signaling (Shh) pathway (AID 1259368; calls by dose curve; also: series mostly up to about 92 µM; nearly all actives have a fitted effect of over 15% in size). In short, it runs like this: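 NIH/3T3-derived 3T3Gli1-Luc cells carrying a stably integrated Gli1 response element–firefly luciferase reporter were plated, left 4 hr at 37 C, then given compounds in DMSO for 24 hr. Luminescence was read 30 min after adding luciferase reagent.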

The nature of experiment [16]: qHTS assay to identify small molecule antagonists of the sonic hedgehog signaling (Shh) pathway (AID 1259369; calls by dose curve; also: nearly all actives have a fitted effect of over 45% in size). The essentials: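 NIH/3T3-derived 3T3Gli1-Luc cells with stably integrated Gli1-Luc reporter were preincubated 4hr at 37 C, then given compounds in DMSO plus Shh conditioned medium and incubated 24hr. Firefly luciferase luminescence read after 30min reagent at room temperature.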

Experiment [17] addresses Estrogen receptor (Homo sapiens) (UniProt P03372). The experiment in a line: qHTS assay to identify small molecule antagonists of the estrogen receptor alpha (ER-alpha) signaling pathway using the BG1 cell line in the presence of 0.1 nM 17-beta-estradiol (AID 1259244). Also: nearly all actives have a fitted effect of over 50% in size. In short, it runs like this: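 VM7Luc4E2 cells (endogenous full-length ER-alpha, stable 4xERE-luciferase) were grown 5 days in phenol red-free medium with charcoal-stripped FBS, then exposed 22 h at 37C to compounds plus 0.1 nM (final) 17beta-estradiol; ONE-Glo luminescence read-out.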

Experiment [18] can be described thus: qHTS assay to identify small molecule phospholipidosis (PLD) inducers (AID 1259344; active = well fitted curve in the direction sought with a large enough effect; an effect the other way counts as inactive or inconclusive). The essentials:
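Fluorescent phospholipid staining (LipidTOX Red) measured by automated microscopy in fixed HepG2 cells after 24 h treatment; nuclei counterstained with Hoechst 33342; amiodarone as reference inducer.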

Experiment [19] is described as follows: qHTS RealTime-Glo MT Cell Viability Assay in HEK293 cells - 24 hour (AID 1224886). In short, it runs like this:
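Homogeneous bioluminescent viability format in HEK293 cells (600 cells/well). Following 5 h at 37 C/5% CO2, 23 nL compound was pintooled; the signal was measured repeatedly during 40 h incubation.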

The nature of experiment [20]: qHTS assay to identify small molecule antagonists of the estrogen receptor alpha (ER-alpha) signaling pathway using the BG1 cell line in the presence of 0.1 nM 17-beta-estradiol - cell viability counter screen (AID 1259241). Also: nearly all actives have a fitted effect of over 40% in size. Also: potency is read from the fitted curve at half-maximal effect. The essentials:
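VM7Luc4E2 cells (endogenous full-length ER-alpha, 4xERE-luciferase), cultured 5 days in charcoal-stripped serum, exposed to compounds with 0.1 nM 17beta-estradiol (final) for 22 hr at 37C. Viability read in same wells as live-cell protease fluorescence after 30 min.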

Chain of Estrogen receptor (Homo sapiens) (P03372 whole entry, looked up): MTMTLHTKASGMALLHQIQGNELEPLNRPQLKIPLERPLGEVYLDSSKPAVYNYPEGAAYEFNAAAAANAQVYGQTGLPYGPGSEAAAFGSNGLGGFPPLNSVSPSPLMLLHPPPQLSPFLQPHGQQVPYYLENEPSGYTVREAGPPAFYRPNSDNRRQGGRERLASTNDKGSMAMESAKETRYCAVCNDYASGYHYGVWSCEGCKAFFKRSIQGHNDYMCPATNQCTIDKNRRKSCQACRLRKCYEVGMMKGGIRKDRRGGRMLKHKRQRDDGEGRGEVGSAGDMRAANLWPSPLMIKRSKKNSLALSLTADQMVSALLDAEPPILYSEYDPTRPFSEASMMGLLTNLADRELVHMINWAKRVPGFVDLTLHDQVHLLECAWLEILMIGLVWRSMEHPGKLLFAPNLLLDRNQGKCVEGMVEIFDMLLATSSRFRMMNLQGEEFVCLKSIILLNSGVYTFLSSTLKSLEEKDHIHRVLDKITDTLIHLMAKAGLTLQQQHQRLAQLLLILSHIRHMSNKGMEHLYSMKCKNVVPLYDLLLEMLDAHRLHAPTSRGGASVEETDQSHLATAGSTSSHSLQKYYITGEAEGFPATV
Chain of Androgen receptor (Homo sapiens) (P10275 whole entry, looked up): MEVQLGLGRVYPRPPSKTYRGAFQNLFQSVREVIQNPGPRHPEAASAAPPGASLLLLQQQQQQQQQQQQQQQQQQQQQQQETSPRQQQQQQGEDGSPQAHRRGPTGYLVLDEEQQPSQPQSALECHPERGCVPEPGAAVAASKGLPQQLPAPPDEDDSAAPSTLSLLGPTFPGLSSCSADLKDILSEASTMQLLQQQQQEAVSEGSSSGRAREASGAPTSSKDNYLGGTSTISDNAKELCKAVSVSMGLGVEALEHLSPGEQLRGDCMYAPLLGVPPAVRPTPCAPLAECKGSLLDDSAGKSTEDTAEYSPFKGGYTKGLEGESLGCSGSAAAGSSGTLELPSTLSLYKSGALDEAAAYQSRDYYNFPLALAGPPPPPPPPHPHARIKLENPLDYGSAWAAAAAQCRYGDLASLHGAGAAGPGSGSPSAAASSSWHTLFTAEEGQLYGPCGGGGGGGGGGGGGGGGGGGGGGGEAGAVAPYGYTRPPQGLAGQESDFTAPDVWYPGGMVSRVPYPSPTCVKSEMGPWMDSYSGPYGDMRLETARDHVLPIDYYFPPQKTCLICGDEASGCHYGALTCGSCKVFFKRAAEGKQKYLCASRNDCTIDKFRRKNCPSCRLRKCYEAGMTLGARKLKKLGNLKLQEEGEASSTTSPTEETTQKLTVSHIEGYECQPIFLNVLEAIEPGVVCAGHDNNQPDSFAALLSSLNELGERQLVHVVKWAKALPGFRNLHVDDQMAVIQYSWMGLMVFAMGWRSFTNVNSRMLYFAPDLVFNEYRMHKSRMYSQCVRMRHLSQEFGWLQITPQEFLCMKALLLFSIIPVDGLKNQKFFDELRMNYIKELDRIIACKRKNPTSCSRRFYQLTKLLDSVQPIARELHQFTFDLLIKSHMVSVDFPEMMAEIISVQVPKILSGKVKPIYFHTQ

Consider `N[C@H]1C(O)O[C@H](CO)[C@H](O)[C@@H]1O` (stereo partly specified), for which the Potency entry in experiment [1], in experiment [2], in [3], in experiment [4], in [5] and in experiment [6] was “inactive” each time. For the same molecule, the Potency entry in [7], in [8], in experiment [9], in [10], in experiment [11] and in [13] was “inactive” each time. The Potency entry in experiment [14] and in experiment [16] was “inactive” each time. The molecule was called inactive in [12] and in experiment [15].
`CC(=O)N(O)CCCCCNC(=O)CCC(=O)N(O)CCCCCNC(=O)CCC(=O)N(O)CCCCCN`: the Potency entry in experiment [1], in experiment [2], in experiment [3], in experiment [4], in experiment [5] and in experiment [6] was “inactive” throughout. For the same molecule, the Potency entry in experiment [7], in experiment [8], in experiment [9], in experiment [10], in [17] and in experiment [18] was “inactive” throughout. The Potency entry in experiment [11], in experiment [13], in experiment [14] and in [16] was “inactive” throughout. Also, the molecule was called inactive in [12] and in experiment [15].
Consider `CN(C)CC[C@@H](c1ccc(Br)cc1)c1ccccn1`, for which the Potency entry in [1], in experiment [2], in experiment [3], in [4], in [5] and in experiment [6] was “inactive” throughout. For the same molecule, the Potency result in [7], in experiment [8], in experiment [9], in experiment [17], in experiment [18] and in [11] was “inactive” each time. The Potency result in experiment [13], in experiment [14] and in [16] was “inactive” throughout. In addition, the call in experiment [12] and in experiment [15] was inactive.
In the case of `CC1=CCC(C(C)C)C=C1` (stereo unspecified), the Potency result in [1], in [2], in experiment [3], in experiment [19], in experiment [5] and in experiment [6] was “inactive” throughout. The Potency result in [7], in [8], in experiment [20], in experiment [9], in experiment [17] and in experiment [11] was “inactive” in each case. The Potency result in experiment [14] and in [16] was “inactive” throughout. Also, the molecule was classed as inactive in experiment [12] and in experiment [15].
Take `COc1ccccc1OC(=O)Oc1ccccc1OC`: the Potency entry in [1], in experiment [2], in experiment [3], in experiment [4], in experiment [5] and in experiment [6] was “inactive” throughout. The Potency entry in experiment [7], in experiment [8], in experiment [20], in experiment [9], in [18] and in experiment [11] was “inactive” each time. Moreover, the Potency result in experiment [14] and in experiment [16] was “inactive” in each case. The molecule was called inactive in experiment [12] and in experiment [15].
For `CCCCCCCCCCCCCCCBr`, the Potency result in [1], in experiment [2], in experiment [3], in experiment [4], in experiment [5] and in experiment [6] was “inactive” in each case. In addition, the Potency result in experiment [7], in experiment [8], in [20], in [9], in [17] and in experiment [11] was “inactive” in each case. Moreover, the Potency entry in experiment [16] was “inactive”. Moreover, the molecule was classed as inactive in experiment [12] and in experiment [15].
As for `Cc1cc(C)c(S(=O)(=O)O)cc1N=Nc1cc(S(=O)(=O)O)c2ccccc2c1O`, the Potency result in experiment [1], in experiment [2], in [3], in experiment [4], in experiment [6] and in experiment [7] was “inactive” throughout. Moreover, the Potency result in experiment [8], in experiment [10], in experiment [11] and in [16] was “inactive” throughout. The Potency in [20] is 54.5 µM (active); in experiment [9], 61.1 µM (active); in experiment [13], 27.3 µM (active); in [14], 30.6 µM (active). The call in [12] and in experiment [15] was inactive.
For the molecule `O=C(Cl)c1ccc([N+](=O)[O-])cc1`, the Potency entry in experiment [1], in [2], in [3], in experiment [4], in [5] and in experiment [6] was “inactive” throughout. The Potency entry in experiment [7], in experiment [8], in [9], in experiment [10], in experiment [17] and in experiment [11] was “inactive” each time. Further, the Potency result in [13] and in experiment [14] was “inactive” throughout. Moreover, the outcome in experiment [12] and in experiment [15] was inactive.
As for `Cn1c(N)nc2nc[nH]c2c1=O`, the Potency result in experiment [1], in experiment [2], in [3], in experiment [4], in experiment [5] and in experiment [6] was “inactive” each time. The Potency result in experiment [7], in [8], in [20], in experiment [9], in [11] and in experiment [13] was “inactive” throughout. Besides, the Potency entry in experiment [14] and in [16] was “inactive” in each case. In addition, the molecule was called inactive in experiment [12] and in experiment [15].
